SENP6 inh – blocks the human protease SENP6; Q9GZR1; actives 1.8% (n = 330,000); inhibition, % at 10 µM; Recombinant SENP6 catalytic domain, aminoluciferin luminescence;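 active means inhibition above about 50% at the single tested dose, limit read from the data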;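 further: plate controls were DMSO wells with enzyme for no effect and DMSO wells lacking enzyme for full effect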
Target sequence (Q9GZR1 628-1112 limits assumed): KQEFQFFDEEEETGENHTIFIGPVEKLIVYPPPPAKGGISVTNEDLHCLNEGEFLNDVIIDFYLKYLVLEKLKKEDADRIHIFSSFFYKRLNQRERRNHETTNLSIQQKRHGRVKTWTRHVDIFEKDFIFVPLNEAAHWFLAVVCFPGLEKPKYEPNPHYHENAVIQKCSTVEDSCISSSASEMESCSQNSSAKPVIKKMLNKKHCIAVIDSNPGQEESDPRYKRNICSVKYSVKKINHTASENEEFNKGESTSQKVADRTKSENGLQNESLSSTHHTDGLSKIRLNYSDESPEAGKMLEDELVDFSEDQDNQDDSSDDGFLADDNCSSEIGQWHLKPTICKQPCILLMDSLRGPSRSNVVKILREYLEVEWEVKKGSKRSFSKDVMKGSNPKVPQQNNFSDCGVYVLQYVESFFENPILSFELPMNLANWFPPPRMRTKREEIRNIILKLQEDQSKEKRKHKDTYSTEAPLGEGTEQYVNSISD
SENP7 block – inhibitors of human SENP7 protease; recombinant SENP7, Z-RLRGG-aminoluciferin luminescence, 40 min; Q9BQF6; AID 434973; inhibition, % at 5 µM; actives 1.5% (n = 330,000);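 active means inhibition above about 50% at the single test dose, limit read from the data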;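 further: plate controls were DMSO with enzyme for no effect and no enzyme buffer wells for full effect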
TRAIL sens C8 – caspase-8 TRAIL sensitization; NB7+C8 cells + TRAIL, ATPlite viability luminescence; inhibition (viability loss, TRAIL sensitization), % at 10 µM; actives 1% (n = 360,000);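 active means compounds causing at least 50% loss of cell viability in the single-dose screen, relative to plate controls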
SENP8 block-1 – inhibitors of human SENP8 protease. purified SENP8, Z-RLRGG-aminoluciferin cleavage, luminescence. inhibition, % at 10 µM. Q96LD8. actives 1.2% (n = 330,000). AID 2540; in the data active means inhibition above about 50%
PPC-1+TRAIL kill – PPC-1 cancer cell killing with TRAIL present. cell killing (% activity), % at 4 µM or 5 µM. PPC-1 cells + TRAIL, ATPLite viability luminescence. actives 0.41% (n = 220,000);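 active means cell killing above 50% in the first pass at 4 µM, then a duplicate retest at 5 µM averaging 50% or more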;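 further: plate controls were cells with TRAIL plus DMSO for no effect and medium-only wells lacking cells for full effect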
SENP8 block-2 – blocks human SENP8 cleavage of Nedd8 substrate. inhibition, % at 20 µM. actives 0.64% (n = 360,000). Q96LD8. recombinant SENP8, Nedd8 substrate fluorescence; in the data active means inhibition mostly above about 40%, no sharp cut-off; inactive means mostly below about 27%
PPC-1 tox – PPC-1 cell cytotoxicity; shares compounds with PPC-1+TRAIL kill; PPC-1 viability, ATPlite luminescence, overnight; cytotoxicity, % at 5 µM; actives 50% (n = 1,200); AID 1447;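 active means reconfirmed compounds whose average cytotoxicity reaches 50% or more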;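 further: 0% = DMSO-treated cells and 100% = wells holding medium but no cells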
SENP8 confirm – human SENP8 inhibition, confirmed; shares compounds with SENP7 block; AID 488912; actives 40% (n = 6,200); inhibition, % at 12.5 µM; Recombinant SENP8, Z-RLRGG-aminoluciferin luminescence, 60 min;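 active means mean inhibition across replicates above about 50%, limit read from the data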
SENP6 confirm – human SENP6 inhibition, confirmed. recombinant SENP6, Z-RLRGG-aminoluciferin luminescence. shares compounds with SENP7 block. inhibition, % at 12.5 µM. actives 58% (n = 6,200)
SENP7 conf – confirmation of human SENP7 protease inhibitors; shares compounds with SENP7 block; inhibition, % at 12.5 µM; actives 69% (n = 6,200); recombinant SENP7, Z-RLRGG-aminoluciferin luminescence, 40 min
Casp3 select – selectivity test for SENP inhibitors: human caspase-3 inhibition. shares compounds with SENP7 block. purified caspase-3, Z-DEVD-aminoluciferin luminescence, 60 min. inhibition, % at 12.5 µM. actives 60% (n = 6,200). AID 488918;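 active means mean inhibition above about 50%, limit read from the data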;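 further: plate controls were enzyme with DMSO for no effect and wells without caspase-3 for full effect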
Target sequence (P42574 28-227 limits assumed): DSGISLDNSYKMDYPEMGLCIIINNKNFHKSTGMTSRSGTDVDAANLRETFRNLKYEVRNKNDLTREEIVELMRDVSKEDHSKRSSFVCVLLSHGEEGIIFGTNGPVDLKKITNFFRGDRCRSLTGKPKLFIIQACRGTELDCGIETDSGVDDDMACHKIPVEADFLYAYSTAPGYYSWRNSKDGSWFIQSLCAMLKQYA
Luc interf – luminescence interference (SENP counter-screen); shares compounds with SENP7 block; Pre-incubated SENP8/Z-RLRGG-aminoluciferin, luciferase luminescence interference; inhibition, % at 12.5 µM; actives 39% (n = 6,200); AID 488919;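 active means mean inhibition above about 50% when retested at one dose, limit read from the data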;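 further: plate controls were DMSO wells with completed reaction for no effect and substrate without enzyme for full effect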
* marks the source's active call; other numbers are inactive results; i = inactive; x = not tested or not shown. Most compounds without a hit are left out; they make up all but 3% or so of the library.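 How the source made its calls, unless noted: active means mean inhibition above about 50% in the one-dose retest (limit read from the data); inactive means the rest.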

SMILES	SENP6 inh	SENP7 block	TRAIL sens C8	SENP8 block-1	PPC-1+TRAIL kill	SENP8 block-2	PPC-1 tox	SENP8 confirm	SENP6 confirm	SENP7 conf	Casp3 select	Luc interf
CCN1CCc2nc3sc(C(=O)N4CCc5ccccc5C4)c(N)c3cc2C1	6.3	2.7	4.9	2.4	x	-192.9	x	x	x	x	x	x
O=C(NC1CCCCC1)C1c2ccccc2OCC(=O)N1CCc1c[nH]c2ccccc12 (centres undefined)	x	x	4.4	x	x	10.9	x	x	x	x	x	x
CCN(CC)S(=O)(=O)c1cccc(C(=O)Nc2ccccc2C(=O)N2CCOCC2)c1	-4.0	5.0	-8.7	-4.1	5.2	14.4	-4.2	x	x	x	x	x
COc1ccc(NS(=O)(=O)c2ccc(NC(=S)NC(=O)c3cccnc3)cc2)nn1	11.6	-1.5	-11.5	2.2	19.5	0.0	x	x	x	x	x	x
Nc1nc2ccccc2n1C(=O)c1ccc(F)cc1	93.0*	94.1*	81.2*	77.8*	50.5*	6.0	49.7	60.0*	82.6*	96.8*	92.1*	38.3
Nc1nc2ccccc2n1C(=O)c1ccccc1	95.8*	95.6*	76.6*	86.4*	61.6*	6.9	61.6*	69.6*	93.2*	100.5*	96.2*	41.1
O=C(/C=C\Nc1ccc2c(c1)OCO2)c1ccccn1	97.0*	99.9*	86.8*	96.0*	91.5*	-298.6	92.3*	81.4*	97.2*	99.0*	92.4*	26.0
COc1ccc(-c2nc3ccccc3[nH]2)cc1	93.9*	97.4*	78.9*	95.5*	78.0*	-25.2	76.8*	95.9*	98.2*	102.8*	98.0*	96.4*
Clc1ccc(-c2nnc(SCc3ccon3)o2)c(Cl)c1	70.2*	57.1*	48.2*	61.3*	44.0	8.0	39.0	11.1	62.1*	86.6*	64.4*	61.1*
O=C(Nc1ccc2c(c1)OCCO2)Nc1ccc2c(c1)OCO2	70.9*	72.1*	82.7*	53.4*	73.0*	4.1	73.0*	65.2*	63.8*	86.0*	72.2*	9.3
Nc1cccc(-c2nc3ccccc3s2)c1	100.2*	100.0*	51.2*	93.1*	35.5	i	38.8	95.9*	98.3*	102.9*	95.6*	97.0*
COc1ccc2c(c1)sc1nc(-c3ccccc3)cn12	96.4*	98.9*	95.6*	95.8*	92.8*	8.2	91.8*	11.1	100.9*	103.7*	98.2*	98.7*
Cc1ccc2nc(-c3cccc(N)c3)oc2c1	95.3*	97.7*	74.3*	95.5*	75.8*	-260.7	74.8*	32.8	97.0*	102.1*	95.3*	94.1*
Cn1cc(C(=O)Nc2ccc3c(c2)CCC3)cn1	-24.2	-8.7	10.1	-12.9	40.2	-0.9	x	x	x	x	x	x
COc1cccc(/C=N/Nc2nccnc2Cl)c1O	97.1*	100.4*	71.9*	96.3*	45.0	-11.6	49.8	98.3*	99.3*	102.3*	98.0*	87.8*
O=C(O)c1c2c(nc3ccccc13)/C(=C/c1ccc(O)cc1)CC2	77.0*	70.6*	57.9*	75.5*	48.2	-397.8	48.9	90.8*	88.5*	98.4*	93.4*	63.4*
CCOC(=O)c1c(-c2cccs2)csc1NC(=O)c1ccncc1	0.8	-4.1	4.0	-2.6	-3.1	-36.4	x	x	x	x	x	x
Cn1c(C(=O)Nc2ccc3c(c2)OCO3)cc2sccc21	70.8*	63.3*	32.3	46.4	5.7	-22.9	12.3	59.0*	60.6*	87.5*	47.4	44.0
COc1ccc(-c2nc(-c3ccccn3)no2)cc1	97.6*	100.0*	95.6*	97.4*	92.5*	9.7	91.9*	8.7	101.1*	103.9*	99.7*	98.4*
CC(=O)Nc1ccc(NC2=C/C(=N/S(=O)(=O)c3cccs3)c3ccccc3C2=O)cc1	92.8*	54.1*	83.6*	79.2*	73.3*	68.8*	74.5*	90.0*	95.5*	85.2*	51.1*	2.1
Cc1cc2nc(-c3ccc(SCc4ccc(C(=O)O)cc4)nc3)[nH]c2cc1C	x	x	7.3	x	20.0	-383.7	x	x	x	x	x	x
O=C(Nc1ccccc1)NC1(C(=O)NCc2ccco2)CCCCC1	0.0	10.0	11.5	-2.2	0.2	24.7	x	x	x	x	x	x
COc1ccc(-c2nc3ccccc3s2)cc1O	96.9*	99.9*	82.5*	95.4*	82.7*	i	83.6*	98.0*	98.8*	102.3*	95.5*	98.0*
Cc1ccc(N/C=C/C(=O)c2cccs2)cc1	92.8*	93.2*	88.0*	94.2*	85.8*	-163.3	84.9*	79.3*	97.2*	101.2*	95.0*	69.8*
Cc1ccnc(NC(=O)Nc2ccc3c(c2)OCO3)c1	35.6	70.0*	55.4*	-9.3	36.3	6.7	41.3	9.2	9.5	12.0	14.5	-3.9
SMILES	SENP6 inh	SENP7 block	TRAIL sens C8	SENP8 block-1	PPC-1+TRAIL kill	SENP8 block-2	PPC-1 tox	SENP8 confirm	SENP6 confirm	SENP7 conf	Casp3 select	Luc interf
CC(C)C(=O)Nc1cccc(-c2nc3ccccc3c(=O)o2)c1	-4.2	1.8	19.0	2.0	34.8	-6.6	x	x	x	x	x	x
O=C(Nc1cccc2ccccc12)C12CC3CC(C1)CC(n1cnc([N+](=O)[O-])n1)(C3)C2	0.1	4.9	7.1	-0.6	4.2	16.3	13.7	x	x	x	x	x
Cc1ccc(C(=O)Nc2nccs2)cc1	-7.8	41.2	23.6	20.0	6.7	-257.6	3.9	x	x	x	x	x
O=C(N/N=C/c1cccnc1)c1ccc2ccccc2c1O	5.1	-1.6	23.1	-2.9	x	-228.6	x	x	x	x	x	x
CC1CN(C(=O)COC(=O)Cc2ccc(Cl)cc2)CC(C)O1 (centres undefined)	-8.9	-6.9	2.0	-16.1	x	8.4	x	x	x	x	x	x
CCOC(=O)Nc1ccc(S(=O)(=O)NCCCN2CCOCC2)cc1	2.2	9.0	-1.0	4.0	8.9	0.7	5.8	x	x	x	x	x
COc1ccc(/C=N/Nc2nncc3ccccc23)cc1	98.9*	96.9*	91.2*	96.6*	94.6*	-1.6	94.8*	97.2*	100.5*	103.9*	98.8*	98.8*
COC(=O)[C@]12CCCCC=C1N(Cc1ccc3c(c1)OCO3)C(=O)[C@H](CC(=O)NCC13CC4CC(CC(C4)C1)C3)C2	x	x	-4.1	x	x	12.2	x	x	x	x	x	x
